Results filed as inconclusive are left out. Activity calls are given as the source filed them. The call rests on the fitted dose curve; in most records, active means well fitted inhibition curve with a large enough effect; inconclusive means small, poorly fitted or top-dose-only effect; inactive means flat fitted curve, though single readings scatter.
Key:
Test in all cases: Cytotoxic Profiling of Annotated Libraries Using Quantitative High-Throughput Screening (AID 1296008); further: nearly all actives have a fitted effect of over 60% in size
Details in all cases: Five cell lines viability, CellTiter-Glo ATP luminescence, 48-72 h; max response: stronger effect = lower value
[1] = test system: CRL-7250
Procedure, shortened: (§1)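 Cytotoxicity was measured as CellTiter-Glo ATP luminescence, read after 10 min at room temperature. Compound treatment of the cells lasted 48 or 72 hr at 37 degrees Celsius in a qHTS format.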

[2] = test system: HEK293
Procedure, shortened: as §1

[3] = test system: HaCat
Procedure, shortened: as §1

[4] = test system: KB-3-1
Procedure, shortened: as §1
On the % scale 0 is the no-effect control and ±100 the full control effect; potency means the concentration at half of the fitted maximal effect.

CC(C)(C)OC(=O)N1CCC(OCc2nc(-c3ccncc3)no2)CC1
inactive: max response [1] -15.9% | max response [2] 0.811% | max response [3] 4.75% | max response [4] -6.38%

COc1ccc(CNC(=O)c2sc3nc(C)cc(C)c3c2N)cc1
inactive: max response [1] -0.266% | max response [2] -0.378% | max response [3] -25% | max response [4] -4.88%

CCOc1ccc2nc(SCCN3CCOCC3)[nH]c2c1
inactive: max response [1] -3.31% | max response [2] -19.2% | max response [3] 4.78% | max response [4] -9.7%

CCOc1ccc(S(=O)(=O)n2c(C)nc3ccccc32)cc1
inactive: max response [1] -1.87% | max response [2] -8.26% | max response [3] -31.1% | max response [4] -3.74%

COC(=O)CCSCc1ccc(-c2onc(C)c2NC(=O)OC(C)c2ccccc2Cl)cc1 (configuration not stated)
inactive: max response [1] -4.23% | max response [2] -7.48% | max response [3] -24.6% | outcome [4]

C[C@@]12C[C@]3(O)O[C@H](O1)[C@]1(COC(=O)c4ccccc4)[C@H]3C[C@@]12O[C@@H]1O[C@H](CO)[C@@H](O)[C@H](O)[C@H]1O
inactive: max response [1] 0.654% | max response [2] 0.308% | max response [3] -7.15% | max response [4] 8.38%

CC(C)CCC1(O)C(=O)C(C)(C)C(O[C@@H]2O[C@H](CO)[C@@H](O)[C@H](O)[C@H]2O)C(C)(C)C1O (some centres not stated)
inactive: max response [1] 0.265% | max response [2] -13.9% | max response [3] -4.8% | max response [4] 0.0434%

CN(C)C/C=C/C(=O)Nc1cccc(C(=O)Nc2cccc(Nc3ncc(Cl)c(-c4c[nH]c5ccccc45)n3)c2)c1
active: Potency [1] 0.259 µM | Potency [2] 0.58 µM | Potency [3] 4.61 µM | Potency [4] 1.03 µM

CC(=O)CCC1=C(C)C(O[C@@H]2O[C@H](CO)[C@@H](O)[C@H](O)[C@H]2O)C(O)CC1(C)C (some centres not stated)
inactive: max response [1] -13.4% | max response [2] 0.019% | max response [3] 1.46% | max response [4] 1.06%

Cc1nc2ccc(Oc3ccc(F)cc3)cc2c(=O)n1C[C@H]1CCCN(C(C)C)C1
inactive: max response [1] -2.55% | max response [2] -15.9% | outcome [3] | max response [4] 5.64%

CC1=CCC(C(C)(C)O[C@@H]2O[C@H](CO[C@@H]3O[C@@H](C)[C@H](O)[C@@H](O)[C@H]3O)[C@@H](O)[C@H](O)[C@H]2O)CC1 (some centres not stated)
inactive: max response [1] -8.36% | max response [2] 2.02% | max response [3] 1.99% | outcome [4]

CC(=O)O[C@H]1CC(C)(C)CC2[C@@]13[C@H](O)C[C@]1(C)[C@@]2(CCC2[C@@]4(C)CC[C@H](O[C@@H]5OC[C@H](O[C@@H]6O[C@H](CO)[C@@H](O)[C@H](O)[C@H]6O[C@@H]6OC[C@@H](O)[C@H](O)[C@H]6O)[C@H](O)[C@H]5O[C@@H]5O[C@H](CO)[C@@H](O)[C@H](O)[C@H]5O)C(C)(C)C4CC[C@]21C)O[C@@H]3O (some centres not stated)
inactive: max response [4] -24.8%
active: Potency [1] 2.46 µM | Potency [2] 1.95 µM | Potency [3] 3.48 µM

CC1(C=O)CC[C@]2(C(=O)O[C@@H]3O[C@H](CO)[C@@H](O)[C@H](O)[C@H]3O)CC[C@]3(C)C(=CCC4[C@@]5(C)C[C@H](O)[C@H](O[C@@H]6OC[C@@H](O)[C@H](O)[C@H]6O)[C@@](C)(CO)C5CC[C@]43C)C2C1 (some centres not stated)
inactive: max response [1] -5.25% | max response [2] -6.07% | max response [3] -0.307% | outcome [4]

Nc1ccc(-c2cccc3c(=O)cc(N4CCOCC4)oc23)cc1
active: Potency [1] 5.8 µM | Potency [2] 7.31 µM | Potency [3] 6.51 µM | Potency [4] 20.6 µM

Cc1ccccc1C#Cc1ccc(CCC(=O)O)cc1
inactive: max response [1] -3.17% | max response [2] -13.9% | max response [3] -15.6% | max response [4] -11.6%

COc1cccc(C(=O)N2CCN(C(=O)COc3cccc(C)c3)CC2)c1OC
inactive: outcome [1] | max response [2] -16.5% | max response [3] -1.12% | max response [4] -10.9%

O=C(CCc1nnc2n(Cc3ccc(Cl)cc3)c(=O)c3ccccc3n12)NCCC1=CCCCC1
inactive: max response [1] -19.2% | max response [2] -12.9% | max response [3] 3.41% | max response [4] -11.9%

C=C[C@H]1[C@H](O[C@@H]2O[C@H](CO)[C@@H](O)[C@H](O)[C@H]2O)OC=C(C(=O)OC)[C@H]1C/C=C(/C=O)[C@@H]1C(C(=O)OC)=CO[C@@H](O[C@@H]2O[C@H](CO)[C@@H](O)[C@H](O)[C@H]2O)[C@@H]1C=C
inactive: max response [1] -8.61% | max response [2] -29.3% | max response [3] -4.96% | max response [4] 1.41%

CC(C)=CCC[C@](C)(O)[C@H]1CC[C@]2(C)[C@@H]1[C@H](O)CC1[C@@]3(C)CC[C@H](O)C(C)(C)C3[C@@H](O[C@@H]3O[C@H](CO)[C@@H](O)[C@H](O)[C@H]3O[C@@H]3OC[C@@H](O)[C@H](O)[C@H]3O)C[C@]12C (some centres not stated)
inactive: max response [1] -0.925% | max response [2] 4.3% | max response [3] -1.39% | outcome [4]

CC(C)(C)C(=O)CN1C(=O)[C@H](NC(=O)Nc2cccc(C(=O)O)c2)CN(C2CCCCC2)c2ccccc21
inactive: max response [1] 1.1% | max response [2] 1.37% | max response [3] -3.07% | outcome [4]

COCC1OC(OC(C)(C)C2CCC3(C)C=C(C4CCC5C4(C)CC(O)C4OC(C(C)(C)OC6OC(CO)C(O)C(O)C6NC(C)=O)CCC45C)CCC3O2)C(NC(C)=O)C(O)C1O (configuration not stated)
inactive: max response [1] 2.51% | max response [2] -5.83% | max response [3] -6.25% | max response [4] 1.62%

COc1ccccc1Oc1ccc(N(Cc2cccnc2)S(=O)(=O)CC(F)(F)F)cc1
inactive: max response [1] -7.01% | max response [2] 4.88% | max response [3] 0.0707% | max response [4] -5.75%

COc1cc(C)c(C(=O)Oc2cc(C)c(C(=O)Oc3cc(C)c(C(=O)NC(C)C(=O)O)c(O)c3)c(O[C@@H]3O[C@H](CO)[C@@H](O)[C@H](O)[C@H]3OC(C)=O)c2)c(OC)c1 (some centres not stated)
inactive: max response [1] -13.8% | max response [2] -3.13% | max response [3] -13.9% | max response [4] -6.88%

COc1cc2ncnc(Nc3cccc(O)c3)c2cc1OC
active: Potency [3] 4.61 µM
inactive: outcome [1] | max response [2] -2.36% | outcome [4]

C=C[C@@]12COC(=O)C(=C)C1[C@@H](O)[C@H](C(=C)C(=O)OC)[C@@H](OC(=O)C(=C)CO)C2 (some centres not stated)
inactive: max response [1] -22.2% | max response [3] -6.28% | outcome [4]
active: Potency [2] 10 µM

CC(O)/C=C/C1(O)C2(C)COC1(C)CC(O)C2 (configuration not stated)
inactive: max response [1] -12.7% | max response [2] -7.99% | max response [3] -4.33% | max response [4] -4.44%

O=C(O)/C=C/c1cc2c(cc1O[C@@H]1O[C@H](CO)[C@@H](O)[C@H](O)[C@H]1O)OCO2
inactive: max response [1] 4.22% | max response [2] 2.33% | max response [3] 0.0176% | max response [4] 8.77%

Cc1nc(C)c(-c2ccc(C3CCC(CC(=O)O)CC3)cc2)nc1C(N)=O (configuration not stated)
inactive: max response [1] 0.3% | max response [2] -0.422% | max response [3] -2.77% | max response [4] -11.8%

N#C[C@@H]1C[C@H](F)CN1C(=O)CNC1[C@H]2CN(C(=O)c3ccc(F)cc3)C[C@@H]12 (some centres not stated)
inactive: max response [1] -1.2% | max response [2] 2.87% | max response [3] -7.89% | max response [4] 1.86%

CC(O)(CC(=O)O)CC(=O)OCc1ccc(O[C@@H]2O[C@H](CO)[C@@H](O)[C@H](O)[C@H]2O)cc1 (some centres not stated)
inactive: outcome [1] | max response [2] -1.35% | max response [3] 1.6% | outcome [4]

CC1=C(/C=C/C(C)=C\C=C\C(C)=C/C(=O)O)C(C)(C)CCC1
inactive: max response [1] -50.6% | max response [2] 0.159% | max response [3] -22.2% | outcome [4]

COc1cccc(Nc2ncnn3ccc(CN4CC[C@@H](N)[C@H](O)C4)c23)c1
inactive: max response [4] -14.7%
active: Potency [1] 8.2 µM | Potency [2] 13 µM | Potency [3] 0.0058 µM

CC1C(=O)OCC2=CCN3CCC(OC(=O)C(C)(O)C1(C)O)C23 (configuration not stated)
inactive: outcome [1] | max response [2] -9.35% | max response [3] -22.6% | outcome [4]
